Measurements published in the supplement of paper PMC6411743.
± gives the standard deviation of the averaged measurements. Of roughly 6,200 targets only a part is listed; those with the largest changes were picked by preference.

Compound: Nc1ncnc2c1ncn2[C@@H]1O[C@H](COP(=O)(O)OP(=O)(O)NP(=O)(O)O)[C@@H](O)[C@H]1O [adenylyl imidodiphosphate]
Assay: NP40-soluble protein abundance relative to vehicle (solubility fold change) (ratio); higher = more soluble protein in presence of AMP-PNP
Method in brief: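 Jurkat crude lysate prepared with a Dounce homogeniser was treated at eight concentrations spanning 0.1 to 10 mM, 10 min at room temperature then 3 min at 37 °C. Solubilisation with 0.8% NP40 and benzonase and ultracentrifugation preceded TMT labelling of the supernatant for LC-MS/MS. Fold change against the detergent-processed vehicle was determined per replicate from vsn-normalised intensities, across three independent experiments.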

Chain of UniProt Q460N5 (Q460N5 whole entry): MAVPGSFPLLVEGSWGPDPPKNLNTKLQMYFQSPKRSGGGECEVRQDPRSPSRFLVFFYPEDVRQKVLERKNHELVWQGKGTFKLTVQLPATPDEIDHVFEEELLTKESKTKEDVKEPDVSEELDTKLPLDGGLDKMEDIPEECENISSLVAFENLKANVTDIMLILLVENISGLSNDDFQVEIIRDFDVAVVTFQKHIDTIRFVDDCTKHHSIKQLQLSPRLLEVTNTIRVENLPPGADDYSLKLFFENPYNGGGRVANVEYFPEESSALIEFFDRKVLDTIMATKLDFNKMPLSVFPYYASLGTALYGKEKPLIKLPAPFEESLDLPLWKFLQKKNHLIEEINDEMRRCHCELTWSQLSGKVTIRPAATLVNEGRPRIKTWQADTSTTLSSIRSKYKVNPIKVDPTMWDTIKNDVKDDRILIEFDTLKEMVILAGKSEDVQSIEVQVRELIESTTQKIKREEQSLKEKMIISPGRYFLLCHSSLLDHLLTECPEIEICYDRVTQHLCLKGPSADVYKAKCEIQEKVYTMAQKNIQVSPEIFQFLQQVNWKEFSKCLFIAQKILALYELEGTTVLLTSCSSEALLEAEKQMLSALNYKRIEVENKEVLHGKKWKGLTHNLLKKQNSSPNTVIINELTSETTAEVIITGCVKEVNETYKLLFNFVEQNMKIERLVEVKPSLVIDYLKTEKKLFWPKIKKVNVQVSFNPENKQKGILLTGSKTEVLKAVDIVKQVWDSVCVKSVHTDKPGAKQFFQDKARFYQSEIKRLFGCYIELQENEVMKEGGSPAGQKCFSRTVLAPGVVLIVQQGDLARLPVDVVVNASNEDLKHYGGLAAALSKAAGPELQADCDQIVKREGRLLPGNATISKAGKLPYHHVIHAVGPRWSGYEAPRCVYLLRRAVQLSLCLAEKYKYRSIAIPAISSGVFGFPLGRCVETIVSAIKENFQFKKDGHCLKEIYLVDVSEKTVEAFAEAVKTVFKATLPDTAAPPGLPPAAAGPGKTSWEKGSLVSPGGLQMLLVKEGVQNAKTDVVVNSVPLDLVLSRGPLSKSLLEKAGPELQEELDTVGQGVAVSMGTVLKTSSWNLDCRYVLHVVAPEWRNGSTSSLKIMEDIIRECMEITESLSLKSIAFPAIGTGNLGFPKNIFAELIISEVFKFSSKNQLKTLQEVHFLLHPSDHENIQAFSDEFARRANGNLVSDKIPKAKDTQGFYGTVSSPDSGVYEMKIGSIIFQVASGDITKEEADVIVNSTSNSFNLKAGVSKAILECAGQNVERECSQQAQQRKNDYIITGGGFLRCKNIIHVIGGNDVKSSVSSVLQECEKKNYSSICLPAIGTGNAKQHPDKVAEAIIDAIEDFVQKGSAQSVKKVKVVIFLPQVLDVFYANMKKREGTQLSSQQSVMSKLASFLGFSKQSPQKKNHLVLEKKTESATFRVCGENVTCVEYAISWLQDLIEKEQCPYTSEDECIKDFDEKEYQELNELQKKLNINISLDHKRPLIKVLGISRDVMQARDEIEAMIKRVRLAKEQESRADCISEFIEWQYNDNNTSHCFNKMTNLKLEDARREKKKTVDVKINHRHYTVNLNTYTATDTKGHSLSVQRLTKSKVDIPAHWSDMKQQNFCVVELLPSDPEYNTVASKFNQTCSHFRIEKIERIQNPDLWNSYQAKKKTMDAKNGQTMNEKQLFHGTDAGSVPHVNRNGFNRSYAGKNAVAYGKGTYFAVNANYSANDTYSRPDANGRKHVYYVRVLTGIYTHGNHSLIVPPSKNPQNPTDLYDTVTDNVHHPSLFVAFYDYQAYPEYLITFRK
Chain of UniProt Q15223 (Q15223 whole entry): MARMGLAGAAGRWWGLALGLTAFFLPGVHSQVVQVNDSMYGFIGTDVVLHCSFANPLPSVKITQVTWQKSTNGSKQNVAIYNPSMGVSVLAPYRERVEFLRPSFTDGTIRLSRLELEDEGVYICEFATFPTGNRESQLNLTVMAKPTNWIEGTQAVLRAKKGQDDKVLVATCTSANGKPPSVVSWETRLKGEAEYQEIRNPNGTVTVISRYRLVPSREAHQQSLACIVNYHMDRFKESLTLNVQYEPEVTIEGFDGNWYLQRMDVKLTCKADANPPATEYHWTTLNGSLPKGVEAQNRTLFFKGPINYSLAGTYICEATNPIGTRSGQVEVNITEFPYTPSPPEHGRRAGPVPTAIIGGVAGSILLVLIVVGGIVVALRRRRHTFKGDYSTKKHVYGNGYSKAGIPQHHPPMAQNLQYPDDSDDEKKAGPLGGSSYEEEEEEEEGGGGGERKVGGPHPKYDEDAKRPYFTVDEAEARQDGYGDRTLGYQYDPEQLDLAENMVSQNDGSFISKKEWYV
Chain of UniProt Q8WZA9 (Q8WZA9 whole entry): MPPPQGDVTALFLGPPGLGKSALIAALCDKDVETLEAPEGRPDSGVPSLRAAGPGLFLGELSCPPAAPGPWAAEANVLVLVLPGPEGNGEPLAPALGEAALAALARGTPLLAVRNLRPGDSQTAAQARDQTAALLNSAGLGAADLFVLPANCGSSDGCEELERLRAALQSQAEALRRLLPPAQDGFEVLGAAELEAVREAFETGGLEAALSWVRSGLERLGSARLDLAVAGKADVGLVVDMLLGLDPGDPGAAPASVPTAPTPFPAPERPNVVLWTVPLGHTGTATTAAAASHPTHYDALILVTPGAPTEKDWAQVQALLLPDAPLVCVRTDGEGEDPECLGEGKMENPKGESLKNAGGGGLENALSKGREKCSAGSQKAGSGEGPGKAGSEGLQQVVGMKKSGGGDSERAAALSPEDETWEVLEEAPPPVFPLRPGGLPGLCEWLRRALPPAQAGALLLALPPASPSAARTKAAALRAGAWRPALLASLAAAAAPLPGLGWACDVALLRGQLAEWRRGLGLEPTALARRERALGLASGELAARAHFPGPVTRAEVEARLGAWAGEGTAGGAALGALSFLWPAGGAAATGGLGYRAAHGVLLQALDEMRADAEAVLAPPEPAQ
Chain of UniProt Q6PI48 (Q6PI48 whole entry): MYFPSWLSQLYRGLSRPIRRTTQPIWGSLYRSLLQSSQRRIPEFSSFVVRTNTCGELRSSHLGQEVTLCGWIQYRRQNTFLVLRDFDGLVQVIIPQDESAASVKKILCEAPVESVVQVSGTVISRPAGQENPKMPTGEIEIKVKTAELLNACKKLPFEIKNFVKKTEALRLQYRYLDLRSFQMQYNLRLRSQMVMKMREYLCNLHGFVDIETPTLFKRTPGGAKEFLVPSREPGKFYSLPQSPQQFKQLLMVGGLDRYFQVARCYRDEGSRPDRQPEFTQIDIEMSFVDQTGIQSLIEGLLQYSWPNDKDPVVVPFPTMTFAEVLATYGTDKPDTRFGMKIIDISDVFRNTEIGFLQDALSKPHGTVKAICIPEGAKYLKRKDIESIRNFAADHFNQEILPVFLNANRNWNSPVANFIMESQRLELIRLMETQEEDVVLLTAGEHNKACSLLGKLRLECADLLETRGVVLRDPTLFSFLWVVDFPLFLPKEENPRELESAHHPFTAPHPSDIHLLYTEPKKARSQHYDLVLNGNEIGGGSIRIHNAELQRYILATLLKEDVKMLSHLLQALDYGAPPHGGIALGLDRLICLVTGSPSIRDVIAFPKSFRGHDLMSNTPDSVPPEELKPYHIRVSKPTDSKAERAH
Chain of UniProt Q969F1 (Q969F1 whole entry): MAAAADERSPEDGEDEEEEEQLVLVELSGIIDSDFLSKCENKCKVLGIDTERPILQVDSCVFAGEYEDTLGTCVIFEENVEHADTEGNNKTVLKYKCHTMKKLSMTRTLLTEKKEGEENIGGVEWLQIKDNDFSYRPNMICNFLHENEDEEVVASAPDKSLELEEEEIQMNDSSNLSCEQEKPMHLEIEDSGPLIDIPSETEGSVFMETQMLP
Chain of UniProt Q13523 (Q13523 whole entry, looked up): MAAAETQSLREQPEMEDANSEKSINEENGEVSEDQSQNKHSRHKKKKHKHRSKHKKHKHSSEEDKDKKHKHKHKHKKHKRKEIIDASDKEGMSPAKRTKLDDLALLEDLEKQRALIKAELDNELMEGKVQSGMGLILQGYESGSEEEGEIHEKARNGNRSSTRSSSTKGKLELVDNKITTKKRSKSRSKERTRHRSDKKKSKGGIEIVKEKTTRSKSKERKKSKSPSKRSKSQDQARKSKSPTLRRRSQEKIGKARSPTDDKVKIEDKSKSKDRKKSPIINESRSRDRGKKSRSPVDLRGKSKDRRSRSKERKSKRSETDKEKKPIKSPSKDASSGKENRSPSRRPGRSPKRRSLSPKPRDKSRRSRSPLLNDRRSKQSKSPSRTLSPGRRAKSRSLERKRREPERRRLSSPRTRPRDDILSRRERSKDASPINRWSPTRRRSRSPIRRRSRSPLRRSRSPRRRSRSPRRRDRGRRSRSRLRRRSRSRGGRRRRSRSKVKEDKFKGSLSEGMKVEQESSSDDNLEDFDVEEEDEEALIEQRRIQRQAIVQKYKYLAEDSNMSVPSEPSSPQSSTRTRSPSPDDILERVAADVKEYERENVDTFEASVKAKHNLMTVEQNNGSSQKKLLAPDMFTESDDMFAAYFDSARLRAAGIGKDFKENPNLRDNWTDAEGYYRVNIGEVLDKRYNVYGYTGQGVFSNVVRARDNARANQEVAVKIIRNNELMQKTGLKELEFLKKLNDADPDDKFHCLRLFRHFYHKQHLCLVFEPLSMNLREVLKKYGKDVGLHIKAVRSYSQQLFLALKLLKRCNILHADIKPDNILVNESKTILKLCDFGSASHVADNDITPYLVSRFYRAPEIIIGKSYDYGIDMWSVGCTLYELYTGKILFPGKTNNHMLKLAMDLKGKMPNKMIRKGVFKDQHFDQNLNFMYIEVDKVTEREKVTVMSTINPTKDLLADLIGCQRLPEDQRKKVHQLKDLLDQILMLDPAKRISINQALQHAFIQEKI
Chain of UniProt Q16594 (Q16594 whole entry): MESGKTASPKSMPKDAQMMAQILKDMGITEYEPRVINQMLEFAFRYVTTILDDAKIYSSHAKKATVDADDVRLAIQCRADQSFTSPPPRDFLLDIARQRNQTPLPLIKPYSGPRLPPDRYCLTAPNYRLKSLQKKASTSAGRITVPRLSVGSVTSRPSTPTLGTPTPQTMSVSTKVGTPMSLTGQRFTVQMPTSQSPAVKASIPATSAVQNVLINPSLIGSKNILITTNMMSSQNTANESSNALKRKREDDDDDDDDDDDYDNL

Target	NP40-soluble protein abundance (concentration: 1mM)	NP40-soluble protein abundance (concentration: 2mM)	NP40-soluble protein abundance (concentration: 4mM)	NP40-soluble protein abundance (concentration: 6mM)	NP40-soluble protein abundance (concentration: 8mM)	NP40-soluble protein abundance (concentration: 10mM)
UniProt Q5RI15|Q5RI15-2	1.12 ± 0.073	1.13 ± 0.1	1.05 ± 0.034	1.1 ± 0.044	1.05 ± 0.049	1.11 ± 0.04
UniProt Q8WZA9	1.03 ± 0.023	1.08 ± 0.07	1.04 ± 0.059	0.988 ± 0.028	0.981 ± 0.021	0.989 ± 0.067
GTF3C6 (UniProt Q969F1)	1.04 ± 0.045	1.07 ± 0.042	1.04 ± 0.032	0.984 ± 0.018	0.99 ± 0.047	1.01 ± 0.035
TAF9 (UniProt Q16594)	1.009 ± 0.0054	1.04 ± 0.02	1.01 ± 0.018	1.01 ± 0.018	1.03 ± 0.016	1.05 ± 0.039
PRPF4B (UniProt Q13523)	1.02 ± 0.02	1.01 ± 0.048	1.1 ± 0.037	1.2 ± 0.032	1.26 ± 0.042	1.34 ± 0.067
ARFGAP1 (UniProt Q8N6T3)	1.02 ± 0.021	1.02 ± 0.023	1.02 ± 0.016	1.02 ± 0.023	0.993 ± 0.018	1.01 ± 0.038
PRPF8 (UniProt Q6P2Q9)	0.989 ± 0.039	0.892 ± 0.15	0.979 ± 0.085	0.966 ± 0.098	1.05 ± 0.13	1.02 ± 0.16
DARS2 (UniProt Q6PI48)	0.939 ± 0.049	0.861 ± 0.12	0.924 ± 0.016	0.918 ± 0.036	0.942 ± 0.021	0.89 ± 0.012
UniProt Q14197|J3KS15	1 ± 0.1	0.952 ± 0.083	0.974 ± 0.087	0.95 ± 0.13	0.978 ± 0.14	0.953 ± 0.19
UniProt Q15223	1.01 ± 0.026	1.028 ± 0.0082	1.011 ± 0.0089	1.01 ± 0.011	0.997 ± 0.023	1.01 ± 0.028
POLA2 (UniProt Q14181)	0.994 ± 0.014	0.974 ± 0.028	1 ± 0.044	1.04 ± 0.03	1.02 ± 0.021	1.03 ± 0.025
UniProt Q460N5|Q460N5-1	1.02 ± 0.02	0.993 ± 0.046	1.04 ± 0.039	0.9762 ± 0.0066	1.01 ± 0.029	0.9765 ± 0.0028
UniProt Q86UK7|Q86UK7-3|Q86UK7-2	1.03 ± 0.043	1.03 ± 0.022	1.07 ± 0.031	1.08 ± 0.038	1.1 ± 0.048	1.11 ± 0.07
